About 83,000 compounds went through this panel and 20% of them were active in at least one assay; those are over-represented in the sample as a whole.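 A percent growth of 40 corresponds to 60% growth inhibition; 0 means no net growth; -100 means all cells died. Active threshold: below 10.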 Values without a mark were called inactive. Active and inactive are the calls of the source.
Key:
Assay in all cases: NCI-60 one-dose screen, 48 h (100 = growth as untreated, 0 = no growth, -100 = all killed)
Conditions in all cases: 10 µM unless noted
SR leukemia = test system: SR leukemia
RPMI-8226 leukemia = test system: RPMI-8226 leukemia
OVCAR-8 ovarian = test system: OVCAR-8 ovarian
OVCAR-5 ovarian = test system: OVCAR-5 ovarian
OVCAR-4 ovarian = test system: OVCAR-4 ovarian
SK-OV-3 ovarian = test system: SK-OV-3 ovarian
OVCAR-3 ovarian = test system: OVCAR-3 ovarian
HS 578T breast = test system: HS 578T breast
NCI/ADR-RES ovarian = test system: NCI/ADR-RES ovarian
IGROV1 ovarian = test system: IGROV1 ovarian

| SMILES | growth (SR leukemia) | growth (RPMI-8226 leukemia) | growth (OVCAR-8 ovarian) | growth (OVCAR-5 ovarian) | growth (OVCAR-4 ovarian) | growth (SK-OV-3 ovarian) | growth (OVCAR-3 ovarian) | growth (HS 578T breast) | growth (NCI/ADR-RES ovarian) | growth (IGROV1 ovarian) |
| --- | --- | --- | --- | --- | --- | --- | --- | --- | --- | --- |
| COc1ccc(NC(=O)NN2C(=O)c3ccccc3N(C)C2c2ccc(OC)cc2)cc1 (stereo not given) | 88.4% | 99.1% | 103% | 107% | 96.7% | 101% | 89.8% | 101% | 92.2% | – |
| C#CCN(C)CCCOc1ccc(N(CC)C(=O)c2cc(C(C)C)c(O)cc2O)cc1Cl | -34.3% (active) | -33.5% (active) | 2.93% (active) | 19.7% | 26.1% | 7.75% (active) | 20.6% | 9.36% (active) | -33.1% (active) | – |
| O=C(NN1C(=O)/C(=C/C=C/c2ccc([N+](=O)[O-])o2)SC1=S)c1ccc([N+](=O)[O-])cc1 | -5.7% (active) | -30.6% (active) | -75.5% (active) | -100% (active) | -99% (active) | -100% (active) | -97.1% (active) | -27.3% (active) | -44% (active) | – |
| CN1CCN(C(=O)Oc2cc3c(c4ccccc24)[C@H](CCl)CN3C(=O)c2cc3cc(OCCCN4CCC4)ccc3[nH]2)[C@H]2CSSC[C@H]21 | -21.2% (active) | -31.2% (active) | -13.1% (active) | -19.6% (active) | -1.62% (active) | -16.5% (active) | -10.9% (active) | -7.11% (active) | -29.2% (active) | 4.39% (active) |
| COc1cc(CNC(=O)C[C@H](C)CCC=C(C)C)ccc1OCc1cn(-c2ccccc2Cl)nn1 | 48.5% | 47.6% | 49.8% | 93.1% | 33.3% | 83% | 83.6% | 81% | 24% | – |
| OC(c1ccccc1)(c1ccccc1)C1CCN(c2ccc3nnc(Cl)n3n2)CC1 | -22.3% (active) | 13.8% | 33.9% | 70% | 30.3% | 90.2% | 42.2% | 71.1% | 18.6% | 39.8% |
| FC(F)(F)CN1CCN(CCn2c(C(F)(F)F)cc3c(Cl)ncnc32)CC1 | -54.6% (active) | -6.12% (active) | 8.76% (active) | 103% | 21.5% | 71.4% | -47.4% (active) | 47.4% | 75.1% | -80.5% (active) |
| O=C(c1ccc(Cl)cc1)C1[C@H](c2ccccc2Cl)[C@@H](c2ccccc2)NC12C(=O)Nc1ccc(Br)cc12 (stereo not given in full) | -54.4% (active) | 2.44% (active) | -76.9% (active) | -91.5% (active) | -33.3% (active) | -7.68% (active) | -48.3% (active) | -36% (active) | -87% (active) | -59.8% (active) |
| CC[C@]12C=CCN3CC[C@]4(C(=C(C(=O)OC)C1)Nc1cc(OC)c([C@@H]5[C@H]6O[C@H]6[C@@]6(CC)CC(C(=O)OC)=C7Nc8cc(O)ccc8[C@@]78CCN5[C@@H]68)cc14)[C@@H]32 | -30.7% (active) | -5.84% (active) | 27.6% | -66.7% (active) | 14.6% | 40.2% | -9.2% (active) | 23.7% | 6.92% (active) | 1.62% (active) |
| COc1cc(/C=C/C(=O)c2cnn(-c3cc(=O)[nH]c4ccc(C)cc34)c2C)cc(OC)c1OC | -8.63% (active) | -40.2% (active) | 11.5% | -37.3% (active) | 39.3% | 24.7% | -50.1% (active) | 52.5% | -11.1% (active) | -1.52% (active) |
| Cc1ccc2nc(SCc3ccccc3F)n(-c3ccccc3)c(=O)c2c1 | 109% | 93.4% | 100% | 116% | 98.9% | 118% | 115% | 96.3% | 89% | 105% |
| COc1cc(-c2ccc3ncnc(N4CCc5ccc(Cl)cc54)c3c2)cnc1Cl | 12.3% | -4.08% (active) | 37.1% | 34.7% | 33.3% | 17.4% | 29.2% | 23.5% | 26.6% | -44.4% (active) |
| N#CC1=C(c2cccs2)Nc2c(c(-c3ccccc3)nn2-c2ccccc2)C12C(=O)Nc1ccccc12 (stereo not given) | 1.46% (active) | 34.5% | 24.2% | 57.7% | 29.2% | 28.4% | 12.7% | 4.59% (active) | 61.6% | 50.7% |
| COc1ccc(N=Nc2c(N)nn3c(-c4ccc(F)cc4)ccnc23)cc1 | 3.18% (active) | 95.5% | 73.1% | 80% | 26.1% | 113% | 79.6% | 107% | 74.3% | 99.9% |
| COc1ccc(-c2cc(-c3cc(C(C)C)c(O)cc3C)nn2-c2ccc(S(N)(=O)=O)cc2)cc1 | 5.77% (active) | 16.5% | 24.5% | 65.8% | 64% | 60.5% | 8.38% (active) | 28.9% | -17.2% (active) | – |
| O=C1CC(c2ccc(I)cc2)OC2C=Cc3ccccc3C12 (stereo not given) | 88.9% | 87.2% | 104% | 115% | 96.7% | 96.7% | 125% | 104% | 104% | 119% |
